Laboratory results published in PubChem BioAssay.
Calls of active or inactive are those of the source.

What was measured:
[1] = system: XIP peptide (Xip251-270) binding; assay: small-molecule binders of XIP peptide, primary screen, biochemical, small-molecule microarray, fluorescence 635/667 nm, 0.1 µg/mL protein (AID 1182); conditions: fluorescent protein binding, 635 nm, higher = more signal, called active from +8 up or from −8 down
XIP peptide (Xip251-270) = assay: small-molecule binders of XIP peptide, primary screen, biochemical, small-molecule microarray, fluorescence 635/667 nm, 0.5 µg/mL protein (AID 1183); conditions: small-molecule microarray binding, fluorescence 635 nm; higher = more signal
[2] = Plasmodium falciparum growth inhibition, primary screen, strain 3D7, DAPI fluorescence, 100 nL (AID 1184);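 note: parasites grown inside human red blood cells in medium with human serum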; conditions: P. falciparum 3D7 growth, 3 d, higher = more signal
[3] = target: Homeobox protein Hox-A13 (Mus musculus) (UniProt Q62424); assay: inhibitors of HoxA13-DNA binding, primary screen, biochemical, fluorescence polarization, labeled oligonucleotide (AID 1185); conditions: 15 min, higher = more signal, called active from +8 up or from −8 down
Sequence of Homeobox protein Hox-A13 (Mus musculus) (Q62424 whole entry, looked up): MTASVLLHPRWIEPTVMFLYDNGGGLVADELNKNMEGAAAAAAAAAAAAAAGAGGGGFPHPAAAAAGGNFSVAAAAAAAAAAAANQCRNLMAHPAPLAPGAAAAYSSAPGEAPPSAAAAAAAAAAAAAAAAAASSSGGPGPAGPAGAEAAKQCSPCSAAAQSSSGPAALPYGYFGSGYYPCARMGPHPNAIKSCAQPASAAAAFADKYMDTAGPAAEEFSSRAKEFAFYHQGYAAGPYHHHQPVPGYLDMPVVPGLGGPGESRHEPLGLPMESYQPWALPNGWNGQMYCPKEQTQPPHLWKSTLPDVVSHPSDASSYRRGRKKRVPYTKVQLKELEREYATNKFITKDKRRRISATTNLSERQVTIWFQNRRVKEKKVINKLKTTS

CC(=O)OC[C@H]1O[C@H](CC=NO[C@H](C)c2cn([C@@H]3COC[C@H]3O)nn2)C=C[C@@H]1OC(C)=O
composite z-score [1]: -0.205 (inactive) | composite z-score (XIP peptide (Xip251-270)): 0.644 | z-score [2]: -0.0896 | z-score [3]: 0.928 (inactive)

CCN1C(=O)[C@H]2[C@H]3[C@H](O)[C@H](O)CC(=NNC(=O)OCc4ccccc4)[C@@H]3CC[C@H]2C1=O
composite z-score [1]: -0.425 (inactive) | composite z-score (XIP peptide (Xip251-270)): -0.0369 | z-score [2]: 1.14 | z-score [3]: -0.144 (inactive)

COC(=O)[C@H](CCSC)NC(=O)CC=C[C@@H](C)CO
composite z-score [1]: -0.0999 (inactive) | composite z-score (XIP peptide (Xip251-270)): 0.334 | z-score [2]: -0.979 | z-score [3]: -0.265 (inactive)

C=CC[C@@H]1C=C[C@H](ON=C(C)CCN2CCCc3nc(C)c(C)cc32)[C@@H](CO)O1
composite z-score [1]: 1.59 (inactive) | composite z-score (XIP peptide (Xip251-270)): 0.241 | z-score [2]: -2.16 | z-score [3]: -7.32 (inactive)
